According to PubChem BioAssay (Tox21):
Results filed as inconclusive are left out. Calls of active or inactive are those of the source. Unless noted, the call rests on the fitted dose curve; in most records, active means well fitted curve in the direction sought with a large enough effect in the repeat runs; inconclusive means weak or mixed curves; inactive means no such curve, though single readings can be large; an effect the other way counts as inactive or inconclusive.

Key:
[1] = A CellTox Green Cytotoxicity Assay to monitor cytotoxicity in HEK293 cells - 16 hour (AID 1224888); further: nearly all actives have a fitted effect of over 35% in size
How it was run: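 Real-time, in one plate: 600 HEK293 cells/well with dead-cell DNA dye, pinned compound after 5 h, 37 C incubation over 40 h; viable cells give no appreciable fluorescence.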

[2] = qHTS RealTime-Glo MT Cell Viability Assay in HepG2 cells - 0 hour (AID 1224889); further: nearly all actives have a fitted effect of over 50% in size
How it was run: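 HepG2 cells were seeded at 600 cells/well together with NanoLuc luciferase and a cell-permeant prosubstrate, preincubated 5 h at 37 C/5% CO2, then pin-dosed with compounds in DMSO. Nonlytic luminescence from viable cells was read at each time point.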

[3] = A CellTox Green Cytotoxicity Assay to monitor cytotoxicity in HepG2 cells - 8 hour (AID 1224890); further: nearly all actives have a fitted effect of over 45% in size
How it was run: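 Cytotoxicity was tracked as dead-cell DNA fluorescence in HepG2 cells treated with test compounds at 37 C; each time-point value comes from one kinetic series spanning 0, 8, 16, 24, 32 and 40 h.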

[4] = qHTS assay to identify small molecule antagonists of the estrogen receptor alpha (ER-alpha) signaling pathway using the BG1 cell line in the presence of 0.1 nM 17-beta-estradiol - cell viability counter screen (AID 1259241); further: nearly all actives have a fitted effect of over 40% in size
How it was run: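 Following 5 days in phenol red-free medium with charcoal-stripped serum, VM7Luc4E2 cells received test compounds alongside 0.1 nM 17beta-estradiol (final) at 37C for 22 hr. Live cells were then quantified via protease-substrate fluorescence.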

[5] = qHTS assay to identify small molecule antagonists of the androgen receptor (AR) signaling pathway using the MDA cell line in the presence of 0.5 nM R1881 - cell viability counter screen (AID 1259242); further: nearly all actives have a fitted effect of over 45% in size
How it was run: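 Cells seeded at 3,000/well and allowed 5 hr at 37C, 0% CO2 before compound transfer and R1881 (0.5 nM final) addition; 16 hr later, live-cell protease fluorescence indicated cytotoxicity.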

[6] = biological target: Androgen receptor (Homo sapiens) (UniProt P10275); assay: qHTS assay to identify small molecule antagonists of the androgen receptor (AR) signaling pathway using the MDA cell line in the presence of 0.5 nM R1881 (AID 1259243); further: nearly all actives have a fitted effect of over 50% in size; further: potency means the concentration at half of the fitted maximal effect
How it was run: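 Luminescence from an AR/GR-responsive MMTV-luciferase construct in MDA-kb2 breast carcinoma cells, read 30 min after ONE-Glo, following 16 hr co-treatment with compounds and 0.5 nM R1881.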

[7] = qHTS assay to identify small molecule HDAC inhibitors - cell viability counter screen (AID 1259365); further: series mostly up to about 92 µM; nearly all actives have a fitted effect of over 50% in size
How it was run: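 HCT-116 wild-type, overnight attachment; 2hr drug exposure, 37C; CellTiter-Glo luminescent ATP readout after 30min RT.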

[8] = biological target: Estrogen receptor (Homo sapiens) (UniProt P03372); assay: qHTS assay to identify small molecule antagonists of the estrogen receptor alpha (ER-alpha) signaling pathway using the BG1 cell line in the presence of 0.1 nM 17-beta-estradiol (AID 1259244); further: nearly all actives have a fitted effect of over 50% in size
How it was run: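 Luciferase signal from VM7Luc4E2 ERE-reporter cells, co-dosed with test compound and 0.1 nM final 17beta-estradiol for 22 h, read with ONE-Glo.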

[9] = qHTS assay to identify small molecule phospholipidosis (PLD) inducers (AID 1259344; active means well fitted curve in the direction sought with a large enough effect; an effect the other way counts as inactive or inconclusive)
How it was run: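 Accumulated phospholipid, stained red by LipidTOX during 24 h compound treatment of HepG2 cells at 37 C, is quantified from images as pit number and intensity, normalised per cell using Hoechst-stained nuclei.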

[10] = qHTS assay to identify small molecule HDAC inhibitors (AID 1259364);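 further: wild-type HCT-116 cells with endogenous class I/II HDAC activity; top concentration of the series differs between compounds; nearly all actives have a fitted effect of over 45% in size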
How it was run: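 HCT-116 wt cells, 1,500/well, overnight attach. Compounds (DMSO) 2 h, 37 °C. HDAC-Glo I/II, 30 min RT. Luminescence.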
On the % scale 0 is the no-effect control and ±100 the full control effect.

Sequence of Androgen receptor (Homo sapiens) (P10275 whole entry, looked up): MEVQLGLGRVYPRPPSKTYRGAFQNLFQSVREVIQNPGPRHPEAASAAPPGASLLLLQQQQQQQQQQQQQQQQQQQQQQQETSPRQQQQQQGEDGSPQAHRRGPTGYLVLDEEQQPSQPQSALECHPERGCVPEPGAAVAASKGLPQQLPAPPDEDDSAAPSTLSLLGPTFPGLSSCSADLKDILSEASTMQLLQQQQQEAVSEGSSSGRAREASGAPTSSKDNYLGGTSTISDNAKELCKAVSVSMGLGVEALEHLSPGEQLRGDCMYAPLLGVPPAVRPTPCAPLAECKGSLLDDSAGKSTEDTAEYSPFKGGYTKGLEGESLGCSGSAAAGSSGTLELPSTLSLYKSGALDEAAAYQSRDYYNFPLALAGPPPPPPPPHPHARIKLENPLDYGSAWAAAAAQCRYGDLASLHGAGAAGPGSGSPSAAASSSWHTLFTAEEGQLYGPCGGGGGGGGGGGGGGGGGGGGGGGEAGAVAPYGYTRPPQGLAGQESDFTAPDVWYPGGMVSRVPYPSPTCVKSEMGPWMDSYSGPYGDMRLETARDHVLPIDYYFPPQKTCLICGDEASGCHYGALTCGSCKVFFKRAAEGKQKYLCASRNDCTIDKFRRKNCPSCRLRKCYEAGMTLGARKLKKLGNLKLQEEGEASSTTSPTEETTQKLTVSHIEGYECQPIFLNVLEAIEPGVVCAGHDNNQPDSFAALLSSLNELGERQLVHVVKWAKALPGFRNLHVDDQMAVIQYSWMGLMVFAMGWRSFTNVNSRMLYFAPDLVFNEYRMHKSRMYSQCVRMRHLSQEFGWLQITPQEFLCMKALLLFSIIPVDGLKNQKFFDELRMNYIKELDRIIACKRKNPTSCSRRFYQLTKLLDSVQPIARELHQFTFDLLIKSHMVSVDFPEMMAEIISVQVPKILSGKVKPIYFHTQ
Sequence of Estrogen receptor (Homo sapiens) (P03372 whole entry, looked up): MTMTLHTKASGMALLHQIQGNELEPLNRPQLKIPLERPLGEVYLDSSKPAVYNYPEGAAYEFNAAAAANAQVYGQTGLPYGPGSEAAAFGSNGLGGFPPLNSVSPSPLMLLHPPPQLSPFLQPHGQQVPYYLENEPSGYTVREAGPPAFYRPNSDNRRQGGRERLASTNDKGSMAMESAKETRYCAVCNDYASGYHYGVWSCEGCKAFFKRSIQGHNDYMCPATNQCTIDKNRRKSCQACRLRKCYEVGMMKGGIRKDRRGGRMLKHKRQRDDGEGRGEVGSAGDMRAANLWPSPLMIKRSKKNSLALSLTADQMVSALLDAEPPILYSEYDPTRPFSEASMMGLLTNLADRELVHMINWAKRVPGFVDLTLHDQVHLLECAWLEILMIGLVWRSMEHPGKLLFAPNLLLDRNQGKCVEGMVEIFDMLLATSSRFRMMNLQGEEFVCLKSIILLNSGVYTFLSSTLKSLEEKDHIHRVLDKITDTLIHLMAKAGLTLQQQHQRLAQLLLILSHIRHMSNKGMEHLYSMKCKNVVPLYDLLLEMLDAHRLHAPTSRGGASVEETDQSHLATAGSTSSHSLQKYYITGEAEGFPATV

CC1(C)C(=O)C(C)(C)C1=O
inactive: Potency [1] | Potency [2] | Potency [3] | outcome [4] | outcome [5] | Potency [6] | outcome [7]

O=C(CCBr)N1CCN(C(=O)CCBr)CC1
inactive: Potency [1] | Potency [2] | Potency [3] | outcome [4] | outcome [5] | outcome [8] | Potency [9] | Potency [10] | outcome [7]

Cc1ccc2cccnc2c1
inactive: Potency [1] | Potency [2] | Potency [3] | outcome [4] | outcome [5] | Potency [6] | outcome [8] | Potency [10] | outcome [7]

CCCCCCCCCCCCCCCCN(C)C
inactive: activity change [1] 0.327% [at 6.97 µM, active compounds read high] | activity change, negative = cytotoxicity [2] 4.22% [at 6.97 µM] | cytotoxicity increase [3] 2.33% [at 6.97 µM] | activity change, negative = cytotoxicity [4] 8.65% [at 8.39 µM] | viability change, negative = cytotoxic [5] 0.99% [at 8.39 µM] | activity, negative = inhibition [6] 15.5% [at 8.39 µM] | activity change, negative = inhibition [8] 15.1% [at 8.39 µM] | activity change, negative = inhibition [10] 2.04% [at 8.39 µM] | activity change, negative = cytotoxicity [7] 1.52% [at 8.39 µM]

C=CCN1CCc2nc(N)sc2CC1
inactive: Potency [1] | Potency [2] | Potency [3] | outcome [4] | outcome [5] | Potency [6] | Potency [9] | Potency [10]

C[C@@H](CN1CC(=O)NC(=O)C1)N1CC(=O)NC(=O)C1
inactive: Potency [1] | Potency [2] | Potency [3] | outcome [4] | outcome [5] | Potency [6] | outcome [8] | Potency [9] | Potency [10] | outcome [7]

C[C@@H]1CCC[C@H](C)N1CCCC(O)(c1ccccc1)c1ccccn1 (stereo partly specified)
inactive: Potency [1] | Potency [2] | Potency [3] | outcome [4] | outcome [5] | Potency [6] | outcome [8] | Potency [10] | outcome [7]

Cc1cc(=O)oc2cc(O[C@@H]3SC[C@@H](O)[C@H](O)[C@H]3O)ccc12
inactive: Potency [1] | Potency [2] | Potency [3] | outcome [4] | outcome [5] | Potency [6] | outcome [8] | Potency [10] | outcome [7]

Clc1ccc2c(c1)Nc1ccccc1S2
active: Potency [6] 10.6 µM
inactive: Potency [1] | Potency [2] | Potency [3] | outcome [4] | outcome [5] | outcome [8] | outcome [7]

CCN(CC)CC(=O)Oc1ccc(NC(C)=O)cc1
inactive: Potency [1] | Potency [2] | Potency [3] | outcome [4] | outcome [5] | Potency [6] | outcome [7]

CC(C)(C)NCC(O)COc1cccc2c1CCC(=O)N2 (stereo unspecified)
inactive: Potency [1] | Potency [2] | Potency [3] | outcome [4] | outcome [5] | Potency [6] | Potency [9] | Potency [10] | outcome [7]

CC(C)CC(O)Cc1ccccc1 (stereo unspecified)
inactive: Potency [1] | Potency [2] | Potency [3] | outcome [4] | outcome [5] | Potency [6] | outcome [8] | Potency [10] | outcome [7]

N#Cc1cc(NC(=O)C(=O)O)c(Cl)c(NC(=O)C(=O)O)c1
inactive: Potency [1] | Potency [2] | Potency [3] | outcome [4] | outcome [5] | Potency [6] | outcome [8] | Potency [10] | outcome [7]

CN(C)c1cc(NC(=O)CNC(C)(C)C)c(O)c2c1C[C@H]1C[C@H]3[C@H](N(C)C)C(=O)C(C(N)=O)=C(O)[C@@]3(O)C(=O)C1=C2O
inactive: Potency [1] | Potency [2] | Potency [3] | outcome [4] | outcome [5] | Potency [6] | outcome [8] | Potency [9] | Potency [10] | outcome [7]

CC(=O)c1ccc2ccc3ccccc3c2c1
inactive: Potency [1] | Potency [2] | Potency [3] | outcome [4] | outcome [5] | outcome [8]

CC(=O)OC1CCC(C(C)(C)C)CC1 (stereo unspecified)
inactive: Potency [1] | Potency [2] | Potency [3] | outcome [4] | outcome [5] | Potency [6] | outcome [8] | Potency [10] | outcome [7]

N[C@H]1C(O)O[C@H](CO)[C@@H](O)[C@@H]1O (stereo partly specified)
inactive: Potency [1] | Potency [2] | Potency [3] | outcome [4] | outcome [5] | Potency [6] | outcome [8] | Potency [9] | Potency [10] | outcome [7]

COCc1nnc(-c2ccc[n+]([O-])c2)n1-c1c(Cl)c(Cl)cc2[nH]c(=O)c(=O)[nH]c12
inactive: Potency [1] | Potency [2] | Potency [3] | outcome [4] | outcome [5] | Potency [6] | outcome [8] | Potency [10] | outcome [7]

CCOC(=O)[C@H](CCc1ccccc1)N[C@H]1CS[C@H](c2cccs2)CN(CC(=O)O)C1=O
inactive: Potency [1] | Potency [2] | Potency [3] | outcome [4] | outcome [5] | Potency [6] | outcome [8] | Potency [9] | Potency [10] | outcome [7]

Cc1ccc(N)nc1
inactive: Potency [1] | Potency [2] | Potency [3] | outcome [4] | outcome [5] | Potency [6] | outcome [8] | Potency [10] | outcome [7]

CC(=O)O[C@@H]1CC2C3CCc4cc(OC(=O)c5ccccc5)ccc4C3CCC2(C)[C@H]1OC(C)=O (stereo partly specified)
inactive: Potency [1] | Potency [2] | Potency [3] | outcome [4] | outcome [5] | outcome [8] | Potency [10] | outcome [7]
active: Potency [6] 10.6 µM

C[C@@H]1NC(=O)[C@@H](N)CNC(=O)[C@H](C2CCNC(N)=N2)NC(=O)/C(=C/NC(N)=O)NC(=O)[C@H](CNC(=O)C[C@@H](N)CCCN)NC1=O (stereo partly specified)
inactive: activity change [1] 17.5% [at 0.29 µM, active compounds read high] | activity change, negative = cytotoxicity [2] 5.25% [at 0.29 µM] | cytotoxicity increase [3] -1.65% [at 0.29 µM] | activity change, negative = cytotoxicity [4] 6.75% [at 0.349 µM] | viability change, negative = cytotoxic [5] 2.87% [at 0.349 µM] | activity change, negative = inhibition [8] 11.8% [at 0.349 µM] | Potency [9] | activity change, negative = inhibition [10] -0.0991% [at 0.349 µM] | activity change, negative = cytotoxicity [7] -0.0427% [at 0.349 µM]

NNC(=O)OCc1ccccc1
inactive: Potency [1] | Potency [2] | Potency [3] | outcome [4] | outcome [5] | Potency [6] | outcome [8] | Potency [10] | outcome [7]

C/C(Cl)=C/CCl
inactive: Potency [1] | Potency [2] | Potency [3] | outcome [4] | outcome [5] | Potency [6] | outcome [8] | Potency [10] | outcome [7]
